# Test results published in PubChem BioAssay AID602141 (Sanford-Burnham Center for Chemical Genomics, 2011).
# “And” between values parts separate entries of the source, which are not always exact repeats. Equal values may be shown once. The whole screen tested about 360,000 compounds, of which about 1,300 (0.36%) were called active. Shown is part of a subset that was picked to be rich in actives. Unmarked numbers belong to inactive results.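 How the source made its calls: active means corrected activity change at or below -50% at 5 µM; inactive means the rest.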
# Experiment: cytotoxicity in KKLEB CF airway cells, primary screen, cytotoxicity control for CF NF-kB inhibitor project, cell-based, uHTS, fluorescence assay plates (AID 602141)
# Details: KKLEB CF airway cells viability, ATPlite luminescence, overnight; at 5 µM; hits give low values; cells stimulated with P. aeruginosa culture filtrate
row,SMILES,activity change (cytotoxicity)
1,O=C1CN(C(=O)c2ccccc2F)C(c2ccc(F)cc2)c2cc(F)ccc2N1 (stereo not given),11.6%
2,O=[N+]([O-])c1cc(S(=O)(=O)Nc2cccc(Cl)c2)ccc1N=Nc1c(O)[nH]c2ccccc12,-80% (active)
3,CC(C[N+](C)(C)C)OC(N)=O (stereo not given),-65.7% (active)
4,CC(=O)OC(C)C[N+](C)(C)C (stereo not given),3.7%
5,Cc1c(NC(=O)CN(C)CC(=O)Nc2ccc(F)c(F)c2F)c(=O)n(-c2ccccc2)n1C,5.4%
6,CC1(C(=O)O)CCC(C(=O)Nc2ccc(Cl)c(Cl)c2)C1(C)C (stereo not given),3.1%
7,CN(CC(=O)Nc1ccc(S(=O)(=O)N2CCCC2)cc1)Cc1ccc(Cl)c(Cl)c1,-2.3%
8,Cc1ccc(-c2cc(N)on2)cc1,-5.6%
9,O=C(c1ccc2c(c1)OCO2)N1CCNc2ccccc2C1,4.7%
10,Cc1ccnc(SCC(=O)Nc2cccc(S(=O)(=O)N3CCOCC3)c2)n1,7.3%
11,CCOC(=O)NC(=O)C(=CNc1cccc(OC)c1)C(=O)NC(=O)OCC,17.8%
12,O=C(CC1CCCCC1)Nc1c2c(nn1-c1ccc(F)cc1)CS(=O)(=O)C2,-3.9%
13,Oc1ccc(Br)cc1/C=N/Nc1ccccn1,-94.7% (active)
14,O=C(CSc1nc2nccnc2c(=O)n1Cc1cccs1)Nc1ccccc1F,-10.3%
15,CC(=O)N(CN1C(=O)C2CC=CCC2C1=O)c1cccc(Cl)c1 (stereo not given),8.7%
16,O=C(Nc1cccc2ccccc12)NC1CC1,1%
17,COC(=O)c1ccccc1NC(=O)c1cncc(Br)c1,16%
18,Cc1ccc(NC(=O)C(c2ccccc2)N2CCN(C(=O)c3ccco3)CC2)cc1 (stereo not given),19.2%
19,CSc1cccc(NC(=O)CN2C(=O)COc3ccc(S(=O)(=O)N4CCOCC4)cc32)c1,6.5%
20,COc1cccc(OCc2cc(/C=N/NC(=O)c3nc(Cl)c(Cl)c(N)c3Cl)ccc2OC)c1,-5.4%
21,CN(C)/C=C(/C(=O)c1ccc(Cl)c(Cl)c1)c1nnnn1-c1ccccc1,7.2%
22,COc1ccc(NC(=O)Cn2c(-c3ccc(OC)cc3)cn(-c3ccc(C)cc3)c2=O)cc1,12.5%
23,COc1cc(NC(=O)c2[nH]cnc2C(N)=O)cc(C(=O)Nc2cccc(C(F)(F)F)c2)c1,-61.7% (active)
24,O=C(NCCN1C(=O)S/C(=C\c2cccnc2)C1=O)c1ccc(S(=O)(=O)N2CCCC2)cc1,-6.2%

row,SMILES,activity change (cytotoxicity)
1,Cc1cccc(CS(=O)(=O)c2ncc(Cl)c(C(=O)Nc3ccc(F)cc3)n2)c1,-15.9%
2,CC(=O)c1cc(NC(=O)c2ccccc2)c(=O)oc1/C=C/N(C)C,-6.9%
3,O=C(CCN1CCCCC1)N=Nc1c(O)[nH]c2ccccc12,-4.3%
4,NC(c1ccccc1)c1csc(NC(=O)Nc2cccc(C(F)(F)F)c2)n1 (stereo not given),-17.2%
5,O=C(CCl)Nc1ccc(Sc2ccc(NC(=O)CCl)cc2)cc1,-68.5% (active)
6,CC(C)N(Cc1nc(-c2ccc3c(c2)OCO3)no1)CC1CCC(=O)N1 (stereo not given),7.7%
7,Cc1cc2c(C)nc(N/N=C/c3ccccc3)nc2o1,16.3%
8,CN(c1ccc2nc3ccccc3c(=O)n2n1)C1CCCCC1,-54.1% (active)
9,CCOc1ccc(NC(=S)NC(=O)/C=C/c2ccc(OC)cc2)c([N+](=O)[O-])c1,-50.2% (active)
10,O=C(Nc1nnc(-c2ccc(F)cc2)s1)c1c(F)cccc1Cl,7.4%
11,N#CCCN(C(=O)Nc1ccc(Cl)c(Cl)c1)C1CCCCC1,11.3%
12,O=C(CNC(=O)c1cc(S(=O)(=O)N2CCOCC2)ccc1N1CCCC1)Nc1ccc(F)c(F)c1,8%
13,Cc1cccc(-n2ncc(Cl)c(Cl)c2=O)c1,-97.1% (active)
14,CCn1c(SCC(=O)Nc2ccc(Br)cc2)nc2sc3c(c2c1=O)CCN(C)C3,9.6%
15,CCOc1ccc(-c2cc(C(=O)N/N=C/c3ccc(O)cc3)c3ccccc3n2)cc1,-15.6%
16,COc1cc(NC(=O)c2cncc(-c3ccc(C#N)cc3)c2)cc(C(=O)Nc2cccc(C(F)(F)F)c2)c1,7.5% and 5.1%
17,CC(=O)c1ccc(NC(=O)C(C)N(C)CC(=O)Nc2ccccc2Cl)cc1 (stereo not given),-7%
18,CCCc1ccc(OCCNC(=O)c2ccccc2Br)cc1,-6.1%
19,COc1ccc(C(=O)Nc2ccccc2C(=O)N/N=C/c2ccc(O)c(OC)c2)cc1,-87.3% (active)
20,Cc1cc(C)cc(NC(=O)N(C)Cc2ccccc2)c1,1.9%
21,Cc1cccc(NC(=S)N2CCC(O)CC2)c1C,-5.6%
22,O=C(COC(=O)c1ccccc1NC(=O)c1ccco1)Nc1ccc2c(c1)OC(F)(F)O2,-4.2%
23,O=C(NCCSc1ncc(-c2ccccc2)[nH]1)c1ccco1,0.1%
24,CC(C)OC(=O)c1ccc(NCc2cc(O)ccc2O)cc1Cl,-51.3% (active)

row,SMILES,activity change (cytotoxicity)
1,CC(C)c1ccc(/C=C2\NC(=O)NC2=O)cc1,11.8%
2,O=C(NNC(=O)c1ccc(-n2cncn2)c([N+](=O)[O-])c1)c1ccccc1,9.1%
3,Cn1c(-c2ccco2)nc2cc3ccccc3cc21,-57.4% (active)
4,COc1ccc(CC(=O)Nc2ccc(-c3nnc(-c4ccc(C)cc4)o3)cc2)cc1,-56.3% (active)
5,CN(CC(=O)NNC(=O)CNC(=O)c1ccccc1Cl)S(=O)(=O)c1ccc(Cl)cc1,-61.3% (active)
6,O=C(Nc1nnc(Cc2ccc(Cl)cc2)s1)c1cccnc1,-6%
7,CCOc1ccc(NC(=O)CN(C)C(=O)Cn2c(=O)cnc3ccccc32)cc1OCC,3.8%
8,CCOC(=O)C1(Cc2cccc(OC)c2)CCN(Cc2csc(C(C)=O)c2)CC1,-6%
9,COCCNC(=O)C1(C)CCCN(Cc2cccc(F)c2)C1 (stereo not given),6.2%
10,COc1ccc(/C=C/C(=O)NC(=S)N2CCCC(C(N)=O)C2)cc1 (stereo not given),-10.3%
11,CCCOc1ccc(C(=O)C(CCC(CNCC)C(=O)c2ccc(OCCC)cc2)CNCC)cc1 (stereo not given),-58.6% (active)
12,COC(=O)C1=C(NC(=O)C(C)(C)C)CCS1,2.3%
13,COC(=O)c1ccc(S(=O)(=O)NCc2ccccc2)n1C,9.6%
14,COc1cccc(C(=O)Oc2cc(C)[nH]c(=O)c2[N+](=O)[O-])c1,0.5%
15,O=C(O)c1cccnc1Sc1ncnc2sc3c(c12)CCC3,15.9%
16,CCOc1ccc(S(=O)(=O)NCc2ccc3c(c2)OCO3)cc1C,-0.2%
17,C=CCn1c(C2CC(=O)N(c3ccc(C)cc3)C2)nc2ccccc21 (stereo not given),1.2%
18,O=C(Nc1cccc(Cl)c1)Nc1ccccc1NS(=O)(=O)c1cccs1,13.5%
19,O=C(Nc1cccc([N+](=O)[O-])c1)N1CCc2ccccc2C1,-12.4%
20,COc1ccc([C@H]2CC(=O)C=C(/C=C/c3ccccc3)C2)cc1,9.7%
21,COc1ccc(CNc2nnnn2C)cc1,6.7%
22,CC(CN1CCCCC1)OC(=O)c1ccccc1Cl (stereo not given),0.5%
23,COc1cccc(NC(=S)N(Cc2ccc(C)cc2)Cc2ccccn2)c1,2.6%
24,Clc1ccc(COn2c(-c3ccc(Cl)cc3Cl)nc3ncccc32)cc1,1.3%

row,SMILES,activity change (cytotoxicity)
1,O=C(C1CCN(S(=O)(=O)c2ccc(Br)s2)CC1)N1CCN(C2CCCCC2)CC1,13.7%
2,CCOc1ccc(NC(=O)COC(=O)C2CCC(=O)N2)c([N+](=O)[O-])c1 (stereo not given),-7.5%
3,Fc1ccc(OCc2nn3c(Cn4nnc5ccccc54)nnc3s2)cc1,-11.4%
4,COc1cc(C(=O)N(C)Cc2cccc(OC)c2OC)ccc1OCC(=O)Nc1cccc(C(F)(F)F)c1,7.7%
5,CCN1CCN(C(=O)CN(C)S(=O)(=O)c2ccc(OC)cc2)CC1,3.4%
6,O=S(=O)(c1ccccc1)c1nc(Cc2ccccc2)oc1N1CCOCC1,-0.9%
7,CN(Cc1ccccc1)S(=O)(=O)c1nnc(NC(=O)c2ccccc2F)s1,-8.6%
8,CC(C)C[C@H]1CN=C(Nc2ccccc2)N1CC1CCCCC1,3.3%
9,CC(=O)Nc1ccc(S(=O)(=O)N2CCn3cccc3C2C)cc1 (stereo not given),-3.5%
10,Oc1cccc2ccc(/C=C/c3ccc(Br)s3)nc12,-93.8% (active)
11,COc1ccc(C(=O)CCC(=O)Nc2cccnc2)c(OC)c1,-8.9%
12,CC(=O)Nc1ccc(NC(=O)CC2CCCC2)cc1,6.6%
13,CCN1CCC2(CC1)N=C(c1ccc(F)cc1)C(=S)N2C(=O)c1ccc(C)cc1,2.3%
14,COc1ccc(C(CCN(Cc2ccc(OC)c(OC)c2)C(=O)CCl)c2ccccc2)cc1 (stereo not given),-76.9% (active)
15,O=C(Nc1nnc(SCc2ccccc2Cl)s1)c1cccc([N+](=O)[O-])c1,-35.3%
16,Cc1noc(C)c1C(=O)OC(C)C(=O)Nc1ccc2c(c1)OCO2 (stereo not given),1.3%
17,CCCCN=C1C([N+](=O)[O-])=CC=C2C1=NC1(CCCCC1)N2O,-4.3%
18,CCCNC(=O)c1c(Cl)cnn1-c1ccc(C)cc1,8.9%
19,O=S(=O)(Nc1ccccc1N1CCOCC1)c1ccc(Cl)s1,1.7%
20,O=C(Nc1nc(-c2ccncc2)cs1)C1COc2ccccc2O1 (stereo not given),-70.7% (active)
21,Cc1cc(C)c2c(=O)n3c(nc2c1)C(CC(C)C)NC(=O)c1cc2ccccc2cc1-3 (stereo not given),-9%
22,Cc1csc(NC(=O)CSc2ccc(-c3ccc(F)cc3)nn2)n1,8.5%
23,COc1ccccc1CNC(=O)COC(=O)c1sc(C)nc1C,5.6%
